# Among all 65,000 compounds or so, about 2,100 (3.2%) showed an effect of 50% or more. The median lay at about -52%. The sample as a whole holds a higher share of strong results than the screen did.
# Test system: Plasmodium falciparum
# Assay: Screen against P. falciparum Asexual Blood Stage (ABS), at 5uM
# Type: functional, Dd2
# Details: tested at 5 uM
row,Structure (SMILES),INHIBITION
1,CNC(=O)CN1CCOCC12CCN(C(=O)c1ccc(C)cc1)CC2,-78%
2,CN(C(=O)C1CCN(Cc2cnc3ccccn23)CC1)c1ccccc1,10%
3,CCOCc1nc2c(c(N(C)Cc3ccsc3)n1)CCNCC2,64.4%
4,COCCCNc1ncc(-c2cccc(F)c2)c(-c2nccn2C)n1,-138%
5,Fc1ccc(Nc2ccc(C3CCN(Cc4ncc[nH]4)CC3)nc2)nc1,63.1%
6,CN1CCN(C(=O)c2cnsn2)c2cc(F)ccc21,-79.3%
7,CSc1ncccc1C(=O)N1CCCC1c1ccc(C(=O)N(C)C)s1 (stereo not drawn),-53.6%
8,Cc1ccc(S(=O)(=O)c2ncccc2CN2CCN(C)CC2)cc1,24.6%
9,Cc1ccccc1-c1cc(C(=O)N2CCCC(n3ccnc3C)C2)[nH]n1 (stereo not drawn),-29.5%
10,COc1cc(CNCCn2cc(C)cn2)cc2c1OCCO2,58.2%
11,Cn1cc(-c2nc(C3CCN(CC4CC4)CC3)cc3c2ncn3C)cn1,-98.2%
12,Cc1nc(C2CCCN2CC(=O)NCCOc2ccccc2)no1 (stereo not drawn),-62.7%
13,Cc1ccccc1COCCOCn1c(C)cc(=O)[nH]c1=O,-70.8%
14,COc1ccc(Oc2ncccc2C(F)(F)F)cc1CN1CCCC1,32.5%
15,CN(Cc1cccnc1N)Cc1cccc2ncccc12,15.1%
16,O=C(NCC1CC1)[C@@H]1CCO[C@@H]2CCN(Cc3ccsc3)C[C@H]21,50.9%
17,O=C(CC1CN(Cc2ccccc2)CCO1)NCCN1CCOCC1 (stereo not drawn),-108%
18,Brc1cccnc1OC1CCNCC1,35.5%
19,O=C1CC2(CCN(CC3CCOC3)CC2)c2ccccc2N1CC1CC1 (stereo not drawn),12.4%
20,Cc1noc(C)c1CN1CC[C@H](OCC2CC2)[C@@H](Cc2ccccc2)C1,62.1%
21,COCC(=O)Nc1ccc(-c2noc([C@@H]3CCCN3C)n2)cn1,-28.7%
22,CCc1c(C)sc2c1c(N)nc(=O)n2CCN(C)C,17.4%

row,Structure (SMILES),INHIBITION
1,CN(CCC#N)C(=O)Cn1nnnc1C(C)(C)C,-112%
2,Cc1ccc(C(CNCc2ccncc2)N2CCOCC2)s1 (stereo not drawn),-40.9%
3,CC(C)C1=NOC2(CCN(Cc3c[nH]c4ccccc34)CC2)C1,2.84%
4,Cc1ncc(CN(C)CCO)c2cc(C(=O)c3ccc(Br)cc3)oc12,49.9%
5,CC(=O)N1CCC2(CCCN(C(=O)CCN3CCCCC3)C2)C1 (stereo not drawn),-141%
6,CC1=N[C@@]2(CC[C@@H]3CN(Cc4ccc(C)cc4)C[C@@H]32)C(=O)N1CC1CC1,30.2%
7,CCc1nc(CCNC(=O)Nc2ccc(C(=O)NC)cc2)cs1,-114%
8,CN(C)CCN1CCC(CNCc2c[nH]nc2C(C)(C)C)CC1,-15.5%
9,Clc1ccc(N2CCC(C3CCN(Cc4cccnc4)CC3)C2)nc1 (stereo not drawn),12.7%
10,c1ccc(N2CCC(NCCc3ccc(-n4cccn4)cc3)CC2)nc1,39.6%
11,OC1CCN(c2ccnc(NCCc3ccccc3Cl)n2)C1 (stereo not drawn),61.6%
12,CCC(NC(N)=O)c1ccccc1OCC(=O)N1CCCC1 (stereo not drawn),-37.9%
13,CN1CCC(Oc2ccc(NC(=O)c3ccccc3Br)cc2)CC1,-76%
14,CCCN1CCC(c2nc3ccc(-c4cccc(OC)c4)cn3n2)CC1,-23.2%
15,CN1CCN(Cc2ccccc2CNC(=O)c2ccc(Br)cc2F)CC1,48.8%
16,CCc1cnc(NC(=O)NC2CCN(C)CC2)s1,-80.8%
17,O=C(c1cscn1)N1CCC2(CCN(S(=O)(=O)c3ccccc3)C2)C1 (stereo not drawn),-20.8%
18,Cc1cc(C(=O)N[C@H]2CN(CCO)C[C@@H]2C2CC2)sc1C,60.8%
19,CN(C)c1ccc(C(=O)N2CCC(c3cc4cnccc4[nH]3)CC2)cc1,29.8%
20,COC(=O)CN1CCN(c2nc3c(s2)c(C)nn3C)C(C)C1=O (stereo not drawn),-88%
21,CNc1cc(-c2ccc(COCCN)cc2)c2cc[nH]c2n1,2.35%
22,CC(C(=O)NCc1ccco1)N1CCN(Cc2nccn2C)CC1 (stereo not drawn),-35.6%

row,Structure (SMILES),INHIBITION
1,O=C(NCC1(O)CCOC1)NCC1(c2ccccc2Cl)CCC1 (stereo not drawn),-90.2%
2,c1ccc2c(c1)CCN(c1nc(-c3ccncc3)nc3c1CCNC3)C2,61.6%
3,CC(C)(C)OC(=O)NC1CCCN(Cc2cccs2)C1 (stereo not drawn),25.8%
4,COCCNC(=O)CN(C)C(C)c1nc(C)no1 (stereo not drawn),-63.5%
5,O=S(=O)(Cc1cccc(Cl)c1)CC(O)Cn1cccn1 (stereo not drawn),-0.894%
6,O=C(C(CNCc1cccnc1)c1ccccc1)N1CCOCC1 (stereo not drawn),-52.2%
7,COCCCNS(=O)(=O)c1ccc(N2CCCCS2(=O)=O)cc1,-76.7%
8,Cc1ncnc2c1CCN(S(=O)(=O)C1CC1)CC2,-47.1%
9,CC(=O)N1CCO[C@@H]2CN(S(=O)(=O)c3ccccc3F)C[C@@H]2C1,-67.6%
10,CN(C)c1nc2c(c(N(C)Cc3n[nH]c4c3CCCCC4)n1)CCNC2,40%
11,CC(c1ccncn1)N(C)Cc1cc2cc3c(cc2[nH]c1=O)OCO3 (stereo not drawn),-84.5%
12,COCCN1CCN(Cc2cccc(C(=O)N(C)C)c2)CC1,7.48%
13,Cc1cnn(C2CN(CC(O)c3ccc(F)cc3)C2)c1 (stereo not drawn),57.4%
14,CC(C)(O)CN1CCN(C(=O)c2cccc3cccnc23)CC1,24.5%
15,O=C1CC[C@H]2CN(Cc3cccnc3)CC[C@H]2N1CCc1c[nH]cn1,-154%
16,COc1ccc(C(=O)NCc2ccco2)nn1,-126%
17,OCCC1CN(c2nc(-c3ccncc3)nc3c2CCNCC3)CCO1 (stereo not drawn),-97.5%
18,CNC(=O)C1CCN(CC(=O)Nc2cc(C(C)C)no2)CC1,-141%
19,CN(Cc1ccco1)C[C@@H]1OC[C@H]2CN(Cc3nccs3)CC[C@H]21,-48.2%
20,c1csc(-c2noc(CNCCn3cccn3)n2)c1,-114%
21,Cc1ccc(CN(Cc2ccccn2)C(=O)[C@H]2CC[C@@H](N)C2)s1,-57.1%
22,CCC(=O)N1CCN(c2ncnc3c(C)nn(C)c23)CC1,-52.3%

row,Structure (SMILES),INHIBITION
1,CCC(CNC(=O)c1ccc(Br)o1)N1CCc2ccccc2C1 (stereo not drawn),16.3%
2,CCOc1ccc(C2CCCN2C(=O)NCCn2ccnc2)cc1 (stereo not drawn),36.1%
3,CN(Cc1ccco1)[C@@H]1CN(Cc2ccoc2)C[C@@H]2CCCO[C@@H]21,60.3%
4,NCC1Cc2cccc(-c3nccc(N4CCC(O)CC4)n3)c2O1 (stereo not drawn),20.4%
5,CSc1ccc(CNc2n[nH]c(C)n2)cc1,-43.7%
6,CN(C)c1nc(NCCc2ccccn2)ncc1F,-447%
7,Cn1nc(C(=O)NCc2ccc(Cl)cc2)c2c1CCS(=O)(=O)C2,-79%
8,CN1CCO[C@@H]2CN(S(=O)(=O)c3ccccc3)C[C@@H]2C1,-17.9%
9,Cc1ccc(-c2nnc(CN3CC(n4cc(C)cn4)C3)o2)cc1,-29.5%
10,CCn1nc2c(cc1=O)CN(CC(=O)Nc1nncs1)CC2,-35%
11,CCS(=O)(=O)N1CCC2(CCCN(Cc3ccc(F)c(F)c3)C2=O)C1 (stereo not drawn),-68%
12,COc1nccc(N2CC[C@@H](N3CCC(O)CC3)[C@H](O)C2)c1C#N,-75.9%
13,Fc1cccnc1Oc1cc(F)c(CN2CCCC2)c(Cl)c1,-49.5%
14,CCOCC(=O)NCCn1ccc(-c2ccccn2)n1,-74.8%
15,CC(=O)N1CCN(CC(C)(O)c2cccc(C(F)(F)F)c2)CC1 (stereo not drawn),-10.4%
16,O=S(=O)(NCC1(O)CCOc2ccccc21)c1ccc(Br)s1 (stereo not drawn),59.2%
17,Cc1nc(CN2CC(Cc3ccccc3)CC2=O)no1 (stereo not drawn),-37.6%
18,Cn1ccnc1CN1CCN(CCOc2cccc(C#N)c2)CC1,-53.6%
19,COCCC(=O)N1CC2(CCN(Cc3ccccc3Cl)CC2)C1,0.294%
20,Cc1cc(N(Cc2ccccn2)C2CC2)n2nc(C(F)(F)F)nc2n1,-61.2%
21,CCCC(C)NCc1cccnc1N1CCN(c2ccccn2)CC1 (stereo not drawn),51.4%
22,CNCC(=O)N1CCCC(c2nccnc2Oc2cccc(F)c2)C1 (stereo not drawn),55.4%

row,Structure (SMILES),INHIBITION
1,CC(C)Oc1ncnc2c1CCN(Cc1ccco1)CC2,61.2%
2,Cc1ncsc1C(=O)NCc1ccnc(N2CCN(C)CC2)c1,62.9%
3,Cc1nccc(N[C@H]2CN(C(=O)CCN3CCCC3=O)C[C@@H]2C(C)C)n1,-132%
4,Cc1noc(C)c1CN1C(=O)[C@@H]2CC[C@H]1CN(Cc1cccnc1N)C2,-49.1%
5,COc1cc(Oc2cnc3ccccc3n2)ccc1CN1CCCC1,59%
6,Fc1ccc(OCCNC2CCN(Cc3ccccn3)CC2)c(F)c1,69.8%
7,CC(C)n1nc(CN(C)C)c2c1CN(C(=O)CC1CC1)CC2,-91.2%
8,CCN(Cc1ccco1)C(=O)C1=NN(c2ccccc2)C(=O)CN1,60.6%
9,Cc1cccc(Cn2cc(Br)c(NS(C)(=O)=O)n2)c1,-96.25%
10,Cc1cnc(N2C[C@H]3CCCC(N(C)Cc4ccccn4)[C@H]3C2)nc1 (stereo partly drawn),-4.92%
11,Cn1cc(C(=O)N2CCCC(c3cnccn3)C2)cn1 (stereo not drawn),-55.6%
12,COc1cccc(-c2cc(NCCO)nc3[nH]ccc23)n1,-62.1%
13,c1ccc(CN2CCC3(CC2)CN(c2ccccn2)CCO3)nc1,-67.1%
14,CC1CCN(C(=O)CN(Cc2ccco2)C2CC2)CC1,-115%
15,c1ccc(Cc2nc(CNC3CCC4(CCNCC4)CC3)no2)cc1,39.2%
16,Cc1cccc(NC(=O)c2[nH]nc(C(C)C)c2Br)n1,57.6%
17,CC(C)c1cc(C(=O)NCCN2CCOCC2)nc(N2CCCC2)n1,-70.3%
18,Cc1ccc2c(c1)C1(CCNCC1)CN2C(=O)C(C)C,32.6%
19,CC(C)NC(=O)N1CCC2(CC1)C(=O)NCCN2Cc1ccccc1,-105%
20,Cc1ccc(CNCc2c[nH]nc2C(C)(C)C)c(OC2CCOC2)c1 (stereo not drawn),57%

# Reference: ChEMBL document CHEMBL4513216, “Probing the Open Global Health Chemical Diversity Library for Multistage-Active Starting Points for Next-Generation Antimalarials” (ACS Infect Dis, 2020)
